Test results as given in PubChem BioAssay AID463173 (ICCB-Longwood Screening Facility, Harvard Medical School, 2010).
The whole screen tested about 52,000 compounds, of which about 1,700 (3.3%) were called active. For the sample, actives were picked, then their nearest neighbours and some compounds at random. Unmarked numbers belong to inactive results. No stated cut-off is given here; in the data, active means survival mostly below about 52% (no sharp cut-off); inactive means mostly above about 56%.

What follows are molecules tested on Wild type (assay: growth inhibition of S. aureus wild type versus tarO mutant, primary screen, teichoic acid synthesis inhibitors, RN4220, OD600 (AID 463173)). Details: S. aureus RN4220 wild type/DeltatarO growth, OD600, 18 h, hits give low values, screened at 18.75 µg/mL (by protocol).
`Cc1ccc(CN2c3ccccc3-c3nc(SCC(=O)Nc4c(C)cc(C)cc4C)ncc3S2(=O)=O)cc1` was tested, and the survival was 133%. With `O=C(c1cn(CCOc2ccc(Cl)cc2)c2ccccc12)C1CCCCC1` the survival was 9% (active). With `COc1ccc(CCN2CC(C(=O)NCCc3ccc(C)cc3)CC2=O)cc1OC` (centres undefined) the survival was 60%. With `CCC(C)NC(=O)C1CCN(S(=O)(=O)c2ccc3c(ccn3CC)c2)CC1` (centres undefined) the survival was 0% (active). In the case of `COCCNC(=O)CSc1nc(-c2ccccc2)[nH]c1-c1ccc(OC)cc1`, the survival was 74%. `CCOC(=O)N1CCc2c(sc3c2c(=O)n(-c2ccc(Cl)cc2)c(=O)n3Cc2cccc(OC)c2)C1` showed a survival of 120%. In the case of `CCCN(CCC)C(=O)CSc1nnc2cc(C)c3ccccc3n12`, the survival was 84%. `CCNS(=O)(=O)c1ccc(S(=O)(=O)N(Cc2ccccn2)C2CCCCC2)cc1` gave a survival of 107%. `CCc1ccc2ncc(C(=O)c3ccc(C)c(C)c3)c(N3CCC(C(N)=O)CC3)c2c1` gave a survival of 102%. `CCOC(=O)c1ccc(NS(=O)(=O)c2cc(Br)cc3c2N(C(C)=O)C(C)C3)cc1` (centres undefined) showed a survival of 83%. `COc1cccc(N2CC(NC(=O)CCCc3ccccc3)CC2=O)c1` (centres undefined) gave a survival of 88%. `COc1ccc(-n2ncc(C(=O)N3CCc4ccccc4C3)c2C2CCN(C(=O)OC(C)(C)C)CC2)cc1` showed a survival of 63%. Work on `COc1cc(OC)c(NC(=O)c2nn(C)c3c2COc2ccccc2-3)cc1Cl` yielded a survival of 111%. With `O=C(NCc1ccc2c(c1)CCN2C(=O)c1ccc(F)cc1)c1cc2ccccc2[nH]1` the survival was 99%. For `COc1cccc(-c2nc(CSCC(=O)NCCc3ccc(Cl)cc3)c(C)o2)c1`, the survival was -1% (active). `Oc1ccc(NCc2ccccc2OCc2ccccc2)cc1` showed a survival of 100%. For `COc1ccc(CNC(=O)CCc2c(C)nc3nc(CNC(=O)OC(C)(C)C)nn3c2C)cc1`, the survival was 77%. With `N#Cc1ccccc1NC(=O)C(=O)NCC(c1cccnc1)N1CCN(c2ccccc2)CC1` (centres undefined) the survival was 99%. For `Cc1oc(-c2ccc(C(=O)NCCCOC(C)C)cc2)nc1CS(=O)(=O)c1ccccc1`, the survival was -6% (active). In the case of `CCn1cc(C(=O)N2CCN(c3cc(C)ccc3C)CC2)c(=O)c2cc(S(=O)(=O)N3CCOCC3)ccc21`, the survival was 81%. `COc1ccccc1NS(=O)(=O)c1cn(C)c(C)n1` was tested, and the survival was 10% (active). With `Cc1ccc(-n2c(SCC(=O)O)nc3sc4c(c3c2=O)CCCC4)cc1` the survival was 73%. In the case of `CC(Oc1ccc(F)cc1)C(=O)Nc1nc(-c2ccc(F)cc2)ns1` (centres undefined), the survival was -1% (active). Work on `Cc1cc(C)c(NC(=O)CN2c3ccccc3S(=O)(=O)c3ccccc32)c(C)c1` yielded a survival of 124%. In the case of `CCOc1ccc(NC(=O)C(CC(C)C)N2Cc3ccccc3C2=O)cc1` (centres undefined), the survival was 134%. `CCOC(=O)c1ccc(N2C(=O)c3n[nH]c(C)c3C2c2ccc(C(C)(C)C)cc2)cc1` (centres undefined) showed a survival of 81%. Molecule `Cc1cccc(C)c1-n1ncc(C(=O)NCCCN2CCCCC2)c1C1CCN(C(=O)OC(C)(C)C)CC1` has a survival of 85%. With `CC1=C(C(=O)OCC2CCCCC2)C(c2ccc(Cl)cc2Cl)CC(=O)N1` (centres undefined) the survival was 82%. In the case of `Cc1cc(-c2nc3ccccc3s2)ccc1NC(=O)c1cc(Cl)ccc1Cl`, the survival was 92%. With `Cc1ccc(-c2cn3c(n2)sc2cc(C(=O)NCCC4=CCCCC4)ccc23)c(C)c1` the survival was 100%. Molecule `Cc1ccc(Cl)cc1NC(=O)CSc1nc(C)c(C)c(C)c1C#N` has a survival of 86%. With `Cc1cc(C)cc(NC(=O)c2cccc3c2C(=O)N(C2CCCCC2)C3)c1` the survival was 42%. For `COc1ccc(-c2nnc(SCC#N)o2)cc1`, the survival was 106%. `CCN1CCN(C(c2ccc(OC)cc2)c2c(O)cc(C)n(Cc3ccco3)c2=O)CC1` (centres undefined) gave a survival of 71%. `CC(=O)Nc1c(C)nn(-c2ccccc2)c1N1CCC(C(=O)NCc2ccc(Cl)cc2)CC1` gave a survival of 81%. In the case of `COC(=O)c1cc2oc(C)cc2n1Cc1c(C)cc(C)cc1C`, the survival was 33%. `Cc1ccc(CNC(=O)C(C(C)C)N2Cc3ccccc3C2=O)cc1` (centres undefined) was tested, and the survival was 80%. `CCc1ccc(NC(=O)Cn2c(=O)n(CCCCC(=O)NCc3ccccc3Cl)c(=O)c3ccccc32)cc1` showed a survival of 90%. `Cc1ccc(NC(=O)c2cc(S(=O)(=O)NCCC3=CCCCC3)ccc2F)cc1F` was tested, and the survival was 82%. `CCc1ccc(C2c3c(-c4cc(C)ccc4O)n[nH]c3C(=O)N2CCO)cc1` (centres undefined) gave a survival of 78%. `CCOC(=O)c1c(C)[nH]c(C)c1S(=O)(=O)N1CCC(C(=O)NCc2ccc(C)cc2)CC1` was tested, and the survival was 71%. With `O=C(CNc1ccccc1Cl)N/N=C1\CCCc2ccccc21` the survival was 105%. `CC(=O)Nc1c(C)nn(-c2ccccc2)c1N1CCC(C(=O)NCc2cccc(F)c2)CC1` was tested, and the survival was 1% (active). With `CCOC(=O)c1oc2c(c1C)-c1nn(Cc3ccc(Cl)cc3)cc1CC2` the survival was 2% (active). Work on `O=C(c1ccco1)n1nc(-c2ccccc2)nc1NCc1ccc(F)cc1` yielded a survival of 73%. With `Cc1cccc(-c2nc(N3CCN(c4ccc(F)cc4)CC3)c3ccccc3n2)c1` the survival was 64%. `NC(=O)CC(c1ccccc1)c1ccc2c(c1)OCO2` (centres undefined) was tested, and the survival was 117%. `CCCOc1ccc(C2C(=O)N(C3CCCCCC3)CC(=O)N2CCC2=CCCCC2)cc1OC` (centres undefined) was tested, and the survival was 123%. For `COc1cccc(NS(=O)(=O)c2ccc3c(c2)[C@H]2C=CC[C@H]2[C@@H](c2ccccc2Cl)N3)c1`, the survival was 131%. For `Cc1ccc(NC(=O)c2cccc(NC(=O)N3CCSc4ncccc43)c2)cc1F`, the survival was 92%. `CCOc1ccc(-c2cc(CCCC(=O)NCCc3cc(OC)c(OC)c(OC)c3)no2)cc1` showed a survival of 59%. For `CCOc1ccc(-c2cnc(NCc3ccc(OC)cc3OC)n2C)cc1`, the survival was 68%. `CCCS(=O)(=O)NCCc1sc2nc(-c3ccc(F)cc3)nn2c1C` showed a survival of 60%. `Cc1ccc(-c2nnc3ccccc3c2C(=O)Nc2cccc(C(F)(F)F)c2)cc1` gave a survival of 120%. For `COc1ccc2ncc3c(-c4ccccc4)nn(-c4ccc(C)c(C)c4)c3c2c1`, the survival was 0% (active). In the case of `Cc1ccc(CNC(=O)C2COc3ccccc3C2)cc1` (centres undefined), the survival was 121%. In the case of `O=C(c1ccc(F)cc1)N1c2ncnn2C2(CCCCC2)[C@@H]2CCCC[C@@H]21`, the survival was 82%. For `COc1ccc(N(C)C(=O)c2cc3c(s2)-c2c(C)cccc2OC3)c(OC)c1`, the survival was 12% (active). With `CS(=O)(=O)c1ccc(-c2nn[nH]n2)cc1` the survival was 103%. For `COc1ccc(NC(=O)CSc2nc3ccccc3nc2N2CCCCC2)cc1`, the survival was 7% (active). In the case of `CCCCOc1ccc(Cn2c(=O)sc3ccccc32)cc1`, the survival was -4% (active). `COc1ccc2c(c1)Cc1sc(NC(=O)c3cccc(C)c3)nc1-2` was tested, and the survival was 7% (active). For `Cc1cccc(NC(=O)c2cc(-c3ccc4c(c3)OCCO4)on2)c1`, the survival was 78%. `CCCc1ccc(OC(C)c2nc(-c3ccc(-n4cccc4)cc3)no2)cc1` (centres undefined) showed a survival of 56%.
